Yeast superoxide = caloric restriction mimetics inhibiting age-related superoxide in yeast; S. cerevisiae aged cells, superoxide DHE fluorescence; stronger effect = lower value; superoxide response (% of plate mean), % at 10 µM; 330,000 compounds, 0.18% hits; AID 2690;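 active means superoxide response under a set limit, about three screen SD below normal, cut at about 65% in these data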;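 further: yeast aged for seven days with compound at 30 °C before DHE staining; 100% = average MFI of all compound-treated wells on the plate with controls excluded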
AHR act = human AHR activation. activation, % at 5 µM. AHR-responsive luciferase reporter cells, luminescence. 320,000 compounds, 2.5% hits. P35869; in the data active means activation above about 47%;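 further: 0% = vehicle wells and 100% = reference agonist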
Target sequence (P35869 whole entry, looked up): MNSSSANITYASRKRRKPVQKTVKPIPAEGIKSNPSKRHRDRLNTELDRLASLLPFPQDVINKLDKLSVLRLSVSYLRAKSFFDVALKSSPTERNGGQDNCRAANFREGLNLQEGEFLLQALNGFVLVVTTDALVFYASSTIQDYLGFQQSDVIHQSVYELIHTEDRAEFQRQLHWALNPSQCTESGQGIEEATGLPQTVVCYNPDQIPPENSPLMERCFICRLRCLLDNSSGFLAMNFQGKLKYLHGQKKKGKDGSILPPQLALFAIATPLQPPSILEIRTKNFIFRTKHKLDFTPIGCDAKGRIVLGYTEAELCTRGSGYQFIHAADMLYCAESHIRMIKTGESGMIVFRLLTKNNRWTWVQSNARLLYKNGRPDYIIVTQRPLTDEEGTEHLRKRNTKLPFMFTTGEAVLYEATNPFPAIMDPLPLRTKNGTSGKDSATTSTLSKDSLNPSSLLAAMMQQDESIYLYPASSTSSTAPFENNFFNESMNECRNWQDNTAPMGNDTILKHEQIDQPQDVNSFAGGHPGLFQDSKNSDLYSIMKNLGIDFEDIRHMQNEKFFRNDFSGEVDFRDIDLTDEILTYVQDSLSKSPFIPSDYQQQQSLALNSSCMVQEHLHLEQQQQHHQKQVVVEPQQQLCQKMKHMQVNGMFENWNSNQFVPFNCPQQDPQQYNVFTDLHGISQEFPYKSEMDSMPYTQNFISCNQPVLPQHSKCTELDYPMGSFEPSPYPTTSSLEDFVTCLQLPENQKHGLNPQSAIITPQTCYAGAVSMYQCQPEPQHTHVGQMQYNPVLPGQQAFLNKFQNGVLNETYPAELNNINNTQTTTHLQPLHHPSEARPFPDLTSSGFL
PLC-beta3 inh = blocks human PLC-beta3 enzyme activity; Purified PLC-beta3, fluorogenic substrate, fluorescence; inhibition, % at 12.2 µM; 370,000 compounds, 0.18% hits; in the data active means inhibition above about 11%;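 further: 0% = median of compound wells on plate and 100% = full blocker control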
sPLA2-III inh = Blocks human group III sPLA2 activity; Q9NZ20; QFRET BODIPY PC-A2 liposome hydrolysis, fluorescence; inhibition, % at 12.2 µM; 370,000 compounds, 0.56% hits; AID 743126;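 active means inhibition above mean plus 3 SD of compounds lying within the high and low control bounds, cut at about 19% in these data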;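 further: 0% = median of test compound wells and 100% = no enzyme DMSO wells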
PLC-gamma1 inh = inhibitors of human phospholipase C gamma1; P19174; purified PLC-gamma1, fluorogenic substrate, fluorescence; inhibition, % at 12.2 µM; 370,000 compounds, 0.84% hits; AID 720700; in the data active means inhibition above about 9.5%
HIF activator = HIF pathway transcriptional activation. U2OS HRE-luciferase reporter, luminescence; normalized: DMSO 0%, desferrioxamine 100%. activation, % at 7.5 µM (by protocol). 300,000 compounds, 0.32% hits;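 active means mean activation of at least 10% of the iron chelator positive control signal, with at least half of replicates also reaching 10%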
sPLA2 confirm = human GIII-sPLA2 inhibition, confirmation. inhibition, % at 12.2 µM. AID 743280. recombinant hGIII-sPLA2, BODIPY PC-A2 QFRET fluorescence. 2,000 compounds, 34% hits. shares compounds with sPLA2-III inh;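 active means mean inhibition across triplicates above the hit cutoff set in the earlier primary screen, cut at about 19% in these data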;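 further: 0% = enzyme with DMSO and 100% = DMSO wells lacking enzyme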
535nm interf = counter-screen for HGIII-sPLA2 inhibitors: 535nm fluorescence interference | shares compounds with sPLA2-III inh | BODIPY FL product fluorescence interference, QFRET | inhibition, % at 12.2 µM | 2,000 compounds, 8.5% hits;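 active means average inhibition above the solvent-only control mean plus 3 SD, cut at about 6% in these data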;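 further: 0% = DMSO with substrate plus product and 100% = DMSO with substrate alone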
Numbers without * were called inactive; . = no result shown. The list is not random: actives were taken first. Their share in the collection is about 3.9%.

SMILES	Yeast superoxide	AHR act	PLC-beta3 inh	sPLA2-III inh	PLC-gamma1 inh	HIF activator	sPLA2 confirm	535nm interf
Fc1cccc(Nc2nc3ccccc3n3nnnc23)c1	105	47	-19	2	-15	2	.	.
CC(C)C[C@@H]1COc2cc(Br)ccc2S(=O)(=O)N1Cc1cn(CCC2OCCCO2)nn1	.	.	-6	23*	5	.	0	-29
C=CCn1c(CSCc2ccc(F)cc2)n[nH]c1=S	101	-2	-2	15	0	0	.	.
CCOC(=O)c1c(C)[nH]c(C(=O)N/N=C/c2cc([N+](=O)[O-])ccc2O)c1C	97	9	-12	24*	0	-1	5	6.1*
COc1ccc(/C=N\Nc2ccccc2[N+](=O)[O-])c(C(=O)O)c1OC	102	5	-3	4	5	1	.	.
Cc1ccc(NC(=S)NC2CCCC2)c(C)c1	86	0	-2	19*	3	3	17	-2
Cn1c(=O)n(CCOc2ccc(Cl)cc2Cl)c2ccccc21	92	2	-1	-4	-2	0	.	.
CCOc1ccc(NC(=S)NN2C(C)CCCC2C)cc1 (stereo not given)	120	2	-1	22*	-1	0	11	-3
C[C@H]1[C@@H](OC(=O)Nc2ccccc2C(F)(F)F)CC[C@@]23CCCN2C(=O)CCC[C@@H]13	.	.	5	5	4	.	.	.
Nc1ccc(N2CCN(c3cccc(Cl)c3)CC2)cc1	88	-2	0	23*	9	.	10	5
COc1cccc(-n2c(SCC(N)=O)nnc2-c2ccncc2)c1	110	1	5	8	1	0	.	.
Nc1[nH]c(C(=O)c2ccccc2)c(-c2ccccn2)c1C(=O)c1c[nH]c2ccc(Br)cc12	.	.	-58	1	-37	.	.	.
COc1ccc2c(=O)cc(-c3cccnc3)oc2c1OC	88	19	-11	20*	-4	1	-1	-6
COc1cc(C2Nc3cc(C)c(C)cc3NC3=C2C(=O)CC(C)(C)C3)ccc1OC(C)=O (stereo not given)	82	61*	-32	24*	-22	-2	8	-9
C[C@@H]1C=CCCO[C@]12C(=O)N(Cc1ccc(F)cc1)c1ccccc12	.	.	2	2	1	.	.	.
COc1ccc(-n2c(SCC(=O)Nc3ccc(Oc4ccccc4)cc3)nnc2-c2ccco2)cc1	.	.	3	0	0	.	.	.
O=C(O)CCN1C(=O)c2ccccc2Sc2ncccc21	119	0	-4	23*	1	0	0	-2
CCOc1nc(-c2ccc(Cl)cc2)nc2ccccc12	93	62*	9	25*	8	1	-2	1
O=S(=O)(NCC(c1ccco1)N1CCCCC1)c1ccccc1C(F)(F)F (stereo not given)	101	3	-3	-13	1	.	.	.
COc1ccc(NC(=S)c2ccc(N(C)C)cc2)cc1	99	-4	-8	20*	-4	36*	10	-5
CSc1ccc(CNc2ccc(C)cc2)cc1	90	0	6	22*	3	2	16	4
CC1(C(=O)NS(=O)(=O)C2CC2)CCCN(C(=O)Cc2ccc(F)cc2)C1 (stereo not given)	.	.	8	9	2	.	.	.
COc1ccc(C(=S)Nc2ccc(N(C)C)cc2)cc1	97	-8	-40	23*	-28	1	26*	5
Cc1c(-c2csc(N)n2)c2ccccc2n1C	130	14	-18	20*	-2	1	12	4
CCC(=O)NC(c1cccs1)c1cc([N+](=O)[O-])c2cccnc2c1OC (stereo not given)	.	.	-3	19*	18*	.	17	-4
COc1ccc(-c2c(C)nc3c(-c4ccc(F)cc4)cnn3c2N)cc1	98	9	-22	19*	-5	4	2	-7
Cc1onc(-c2ccccc2)c1-c1n[nH]c(=S)n1-c1ccccc1Cl	102	3	3	19*	8	0	23*	-1
